In the supplement of paper PMC6555819 one finds PBM binding z-score data, which are given here for 40 sequences.

In this assay the test system is PXR homodimer (NR concentration 270 nM). Briefly: PBM binding z-score (relative to random genomic background probes); higher = stronger binding; sequences stand for … in GC…GCGATTGACAGCGTAGAATGAAGG
In short, it runs like this:
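Antibodies against each partner of ligand-free nuclear receptor dimers (one per run) detected binding on custom Agilent 4×180K protein-binding microarrays after 1 h incubation. The double-stranded probes had 34-nt variable regions carrying direct-repeat seeds, single-nucleotide variants, half-site ablations and random human genomic background sequences. Binding z-scores, from regression-normalized fluorescence, use the random background probes as reference.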
CCTTGCGGGTCACGAGGTTATAGCACGACGAGCG: the PBM binding z-score amounted to 0.214. Under TCGAGTAGGTTACCAATGGGGCTTTCAGCTTTCT stands -0.767; under CGTCCAAGGACAAGGTCAGTGAAAGAGACTCGAA, 0.632. The figure for ATCTCTAGGTAAGACTCAGTTCAGAGAAGAACGC is 1.56; for TCTTGTAGATCAACAGGAGGTTAAGAAAGATCGA it is -0.259.

As to CCAGACAGGTGAGAAGGTAACTCAACCTCGATTA, the PBM binding z-score was determined as 0.428. Under CTACCAAGGTGAGCAAGGTCGTTGATTACTATTC stands 0.655; under AGTCAAAGTACACTAGGTAACGTAAGATTCAGCT, -0.00521; under CGAACTAGGTCAGAAAAGGACAGTGAAGGATGAT, -0.473. Regarding TCATATAGGTAAATGCTAGCTGAAAGTCCGATCT, the PBM binding z-score is 0.27.

The sequence TTACTAAGGTGAGCTGAGGTCGTTGATCCAACTC had a PBM binding z-score of 0.515. Under ACTAGCAGGCCAAGTTTGGGTTACTCAAACAAAG stands -0.543; under TTACCAAGGTGAGCTGAGGACGTTGATCCAACTC, -0.289. The figure for ATCTCTAGGTAAAAGTTCAATGAATCCCGAGGAT is 2.8. Sequence GTACCAAGGTGAATGGGTCGTTGATGAGTAGGCG displayed a PBM binding z-score of 0.284. With CAGCCTAGGTCAGGGCCAGTATCGGAGGAACGTT, the PBM binding z-score was -1.08. The figure for CAAACTAGGTCAGGAGGTCAAAGTCCGCTTCCCG is 2.29; for TAGCCTAGGTCATTCGGGCCAGTATAGTGTCGGC it is 0.189; for ACAGACAGGCGAGTGAAGGTAACTCAGCTGGACG it is -0.674. The figure for GGAACCAGGGCATTCGAGTTGATAGCATGGCGAT is 0.865; for ATATGTAGGTTATCGGGTCAGTCAGTTTGCGCAT it is 2.52. Regarding CCTTACGGGTCACTGACAGGTTATATCATTTGGA, the PBM binding z-score worked out at 0.432. Under GCTCGGAGGACAAGGTCAAAGCTTTGTCCGTAGA stands 0.43; under GCTAGTTGGTCAGTAAAAGGCCACACACCGGTCG, -0.108.

As for CCTTACGGGTCACTGACCGGTTATAGCATTTGGA, the PBM binding z-score was 0.0567.

On to CCTACTGGGCCACGAAGGGTCATTGATTCAGTGA, for which the PBM binding z-score was 0.0111. In the case of AGAATGAGGGCACGCTGAGTTGATAGCAGAGTAG, the PBM binding z-score is 0.452. Consider GCTAACAGGCCATTTGGGTCACTCAATGACGGGC, for which the PBM binding z-score turned out to be 0.0442.

For the sequence TCGAGTAGGTTAGCGGCATTCAGAATGGCGTCGA, the PBM binding z-score was -0.924. Under TATACAGGGTTAAAGGCCAGAGTACGAATGTCGA stands 0.41; under CGAACTAGGTCTTCCAGGACAGTGAATACATTGA, -0.138. The figure for TTACCAAGGTGAGCTGAAGTCGTTGATCCAACTC is -0.685; for CGTGCAAGGTCAAGGTCAGTGAAAGAGACTCGAA it is 1.2; for CCGAGTAGGTTATGGGGCAATCAGGCAACGGTGA it is -0.0981. The figure for GCAGACGGGTGAAACGCAGGTAACTCAGGGTGGC is -0.933; for TATAGAGGGTCAAAGGCCAGAGTACGAATGTCGA it is 0.282. GATACAGGGTCAGCTATAGGCCAGAGTATGGAAA: the PBM binding z-score was -0.0446. The figure for ATCTCTAGGTAAGACTCAGTTCAGGGAAGAACGC is 1.64; for AATACAGGGTCATCGTAGGCCTGAGTACGCACAG it is 0.334; for TCTTGTAGATCACAGGTTAAGAAAGCCGAAGCCT it is -0.359.
